# In PubChem BioAssay (EPA / NIEHS):
# Results filed as inconclusive are left out. Activity calls are given as the source filed them. The calls were made as follows, unless noted: active = hit-call score of the fitted dose curve at least 0.9, where 1 is the maximum; inconclusive = response in the unintended direction; inactive = score below 0.9.
# How the values were obtained:
# [1] = TOX21_p53_BLA_p2_viability: Viability Assessment in the Tox21 HCT-116 p53 Agonism Beta-lactamase Assay, Phase 2 (AID 2283591);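 also: compound exposure lasted 16 h at 37 °C; actives lower the ATP signal meaning cytotoxicity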
# Outline: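 HCT116 p53-bla cells, 4000/well, dosed after 5 h plating (217-fold dilution of DMSO stocks) and incubated 16 h at 37C. Viability taken as cellular ATP by CellTiter-Glo luminescence after 30 min RT; signal loss marks cytotoxicity.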
# [2] = molecular target: Cellular tumor antigen p53 (Homo sapiens) (UniProt P04637); test: TOX21_p53_BLA_p2_ratio: Tox21 HCT-116 p53 Agonism Beta-lactamase Assay, Ratio, Phase 2 (AID 2283592)
# Outline: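 Human colon HCT116 cells with an inducible p53 beta-lactamase reporter are exposed to test chemicals for 16 h at 37C. Reporter induction is read as the 460/530 nm emission ratio after CCF4-AM loading, normalized to DMSO.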
# [3] = TOX21_p53_BLA_p3_viability: Viability Assessment in the Tox21 HCT-116 p53 Agonism Beta-lactamase Assay, Phase 3 (AID 2283593);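 also: cells exposed to compound for 16 h before reading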
# Outline: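 HCT116 cells, 4000/well, dosed 5 h after plating by pin transfer (217-fold dilution from DMSO stock) and incubated 16 h at 37C, 5% CO2. Viability read as ATP luminescence with CellTiter-Glo after 30 min at room temperature.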
# [4] = TOX21_p53_BLA_p4_viability: Viability Assessment in the Tox21 HCT-116 p53 Agonism Beta-lactamase Assay, Phase 4 (AID 2283597);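 also: hits lower the luminescence signal meaning cytotoxicity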
# Outline: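 Luminescent ATP readout (CellTiter-Glo, 30 min, room temperature) in the same wells as the p53 bla ratio. HCT116 cells were treated for 16 h at 37C with DMSO-dissolved compounds.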
# [5] = molecular target: Cellular tumor antigen p53 (Homo sapiens) (UniProt P04637); test: TOX21_p53_BLA_p3_ratio: Tox21 HCT-116 p53 Agonism Beta-lactamase Assay, Ratio, Phase 3 (AID 2283596)
# Outline: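 HCT116 p53-bla cells (4000/well) given compound in DMSO (217-fold dilution) after 5 h, incubated 16 h at 37C. CCF4-AM substrate 2 h at room temperature; 460/530 nm emission ratio, gain fitted against DMSO.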
# [6] = TOX21_p53_BLA_p5_viability: Viability Assessment in the Tox21 HCT-116 p53 Agonism Beta-lactamase Assay, Phase 5 (AID 2283600)
# Outline: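 Seeded cells (4000/well) settle 5 h before compound addition. Plates then incubate 16 h at 37C, receive FRET substrate for 2 h, and finally CellTiter-Glo, with luminescence measured after a 30 min room-temperature incubation.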
# [7] = molecular target: Cellular tumor antigen p53 (Homo sapiens) (UniProt P04637); test: TOX21_p53_BLA_p4_ratio: Tox21 HCT-116 p53 Agonism Beta-lactamase Assay, Ratio, Phase 4 (AID 2283601)
# Outline: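 HCT-116 p53 beta-lactamase reporter cells (4000/well) preincubated 5 h, then compound (217-fold dilution of DMSO stock) for 16 h at 37C. CCF4-AM substrate added 2 h at room temperature; 460/530 nm emission ratio fitted upward versus DMSO.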
# [8] = CCTE_Harrill_HTTr_Viability_MCF7: CCTE's 6-hour Cell Viability Assessment for the High-Throughput Transcriptomics (HTTr) Platform, in MCF-7 cells cultured in DMEM + 10% fetal bovine serum, Harrill Lab (AID 2284010; active = hit-call score of the fitted dose curve at least 0.9, where 1 is the maximum; inactive = score below 0.9)
# Outline: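 Cells were dosed with chemicals in an eight-point dilution series, imaged 6 hours later for propidium iodide uptake, and the endpoint was analyzed by bidirectional fitting against DMSO as negative control.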
# [9] = CCTE_Harrill_HTTr_Apoptosis_MCF7: CCTE's 6-hour Apoptosis Assessment for the High-Throughput Transcriptomics (HTTr) Platform, in MCF-7 cells cultured in DMEM + 10% fetal bovine serum, Harrill Lab (AID 2284011; active = hit-call score of the fitted dose curve at least 0.9, where 1 is the maximum; inactive = score below 0.9)
# Outline: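 Apoptosis in MCF-7 cells grown in DMEM with 10% fetal bovine serum was scored after a six hour exposure by high content imaging of caspase-3/7 activation (CellEvent Caspase 3/7 Green), with DMSO serving as negative control and baseline.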
# [10] = CCTE_Harrill_HTTr_CellCount_MCF7: CCTE's Cell Proliferation Assessment for the High-Throughput Transcriptomics (HTTr) Platform, Harrill Lab (AID 2284012);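 also: count of Hoechst-stained nuclei per well by high-content imaging in MCF-7 cells; cells exposed to compound for six hours; intended direction is loss of nuclei count meaning fewer cells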
# Outline: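 Chemicals in eight-point dilution series are added to MCF-7 cells for six hours, nuclei are stained with Hoechst and imaged, and per-well nuclei counts are fitted in both directions relative to DMSO controls.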
# [11] = molecular target: Cellular tumor antigen p53 (Homo sapiens) (UniProt P04637); test: TOX21_p53_BLA_p5_ratio: Tox21 HCT-116 p53 Agonism Beta-lactamase Assay, Ratio, Phase 5 (AID 2283599)
# Outline: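 HCT-116 p53-bla cells (4000/well) plated 5 h, dosed with compound (217-fold DMSO dilution) for 16 h at 37 C; CCF4-AM substrate 2 h at room temperature. Activity is the 460/530 nm emission ratio (405 nm excitation), fitted in gain-of-signal direction versus DMSO.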
# Sequence of Cellular tumor antigen p53 (Homo sapiens) (P04637 whole entry, looked up): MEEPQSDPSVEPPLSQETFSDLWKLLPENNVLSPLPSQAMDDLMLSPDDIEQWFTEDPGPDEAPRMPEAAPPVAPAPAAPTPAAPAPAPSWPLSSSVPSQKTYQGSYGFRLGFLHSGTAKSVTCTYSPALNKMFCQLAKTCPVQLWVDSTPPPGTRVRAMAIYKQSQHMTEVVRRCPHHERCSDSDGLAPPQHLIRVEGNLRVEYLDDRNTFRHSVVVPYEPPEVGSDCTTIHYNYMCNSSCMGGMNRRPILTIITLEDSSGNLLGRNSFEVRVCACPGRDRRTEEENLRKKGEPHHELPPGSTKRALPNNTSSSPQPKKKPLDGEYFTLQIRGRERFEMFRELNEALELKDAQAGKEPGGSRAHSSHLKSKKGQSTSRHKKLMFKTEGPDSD
smiles,measurement,setting,value
O=C(CCN1CCN2CCCC2C1)N1c2ccccc2Sc2ccc(Cl)cc21 (stereo not given),outcome,[1],inactive
same,outcome,[2],inactive
same,outcome,[3],inactive
same,outcome,[4],inactive
CCc1nccnc1CC,outcome,[1],inactive
same,outcome,[2],inactive
same,outcome,[3],inactive
same,outcome,[5],inactive
same,outcome,[6],inactive
same,outcome,[7],inactive
CC(=O)N(O)CCCCCNC(=O)CCC(=O)N(O)CCCCCNC(=O)CCC(=O)N(O)CCCCCN,outcome,[1],inactive
same,outcome,[2],inactive
same,outcome,[3],inactive
same,outcome,[5],inactive
same,outcome,[7],inactive
C1CCN(CN2CCCCC2)CC1,outcome,[1],inactive
same,outcome,[2],inactive
same,outcome,[3],inactive
same,outcome,[5],inactive
same,outcome,[7],inactive
COc1ccc(C(=O)N2CCN(CC(=O)N3CCOCC3)CC2)cc1,outcome,[1],inactive
same,outcome,[2],inactive
same,outcome,[3],inactive
same,outcome,[5],inactive
same,outcome,[6],inactive
same,outcome,[7],inactive
COc1cc(C(=O)OC(COCCC(C)C)CN2CCOCC2)cc(OC)c1OC (stereo not given),outcome,[1],inactive
same,outcome,[2],inactive
same,outcome,[3],inactive
same,outcome,[4],inactive
CC1(C)C2CC[C@]3(C)[C@H](C(=O)C=C4[C@@H]5C[C@@](C)(C(=O)O)CC[C@]5(C)CC[C@]43C)[C@@]2(C)CC[C@@H]1O[C@H]1O[C@H](C(=O)O)[C@@H](O)[C@H](O)[C@H]1O[C@@H]1O[C@H](C(=O)O)[C@@H](O)[C@H](O)[C@H]1O (stereo not given in full),outcome,[1],inactive
same,outcome,[2],inactive
same,outcome,[3],inactive
same,outcome,[4],inactive
O=C(NC1CCN(CCc2c[nH]c3ccccc23)CC1)c1ccccc1,outcome,[1],inactive
same,outcome,[2],inactive
same,outcome,[3],inactive
same,outcome,[5],inactive
same,outcome,[7],inactive
CC(=O)O[C@H]1C[C@@H]2CC[C@@H]3[C@H](CC[C@@]4(C)[C@H]3C[C@H]([N+]3(C)CCCCC3)[C@@H]4OC(C)=O)[C@@]2(C)C[C@@H]1N1CCCCC1,outcome,[1],inactive
same,outcome,[2],inactive
same,outcome,[3],inactive
same,outcome,[5],inactive
same,outcome,[6],inactive
same,outcome,[7],inactive
C[C@H]1C[C@H]2[C@@H]3CCC4=CC(=O)C=C[C@]4(C)[C@@]3(F)[C@@H](O)C[C@]2(C)[C@@]1(O)C(=O)CCl,outcome,[1],inactive
same,outcome,[2],inactive
same,outcome,[3],inactive
same,outcome,[4],inactive
NCCN1CCNC1=O,outcome,[1],inactive
same,outcome,[2],inactive
same,outcome,[3],inactive
same,outcome,[5],inactive
same,outcome,[6],inactive
same,outcome,[7],inactive
O=C1OC(=O)c2cc([N+](=O)[O-])ccc21,outcome,[1],inactive
same,outcome,[2],inactive
same,outcome,[3],inactive
same,outcome,[4],inactive
Cc1c(NC(C)C)c(=O)n(-c2ccccc2)n1C,outcome,[1],inactive
same,outcome,[2],inactive
same,outcome,[3],inactive
same,outcome,[5],inactive
same,outcome,[6],inactive
same,outcome,[7],inactive
CCC1C(=O)OCC1Cc1cncn1C (stereo not given),outcome,[1],inactive
same,outcome,[2],inactive
same,outcome,[3],inactive
same,outcome,[5],inactive
same,outcome,[6],inactive
same,outcome,[7],inactive
CCn1cc(C(=O)O)c(=O)c2cc3c(cc21)OCO3,outcome,[1],inactive
same,outcome,[2],inactive
same,outcome,[3],inactive
same,outcome,[5],inactive
same,outcome,[6],inactive
same,outcome,[7],inactive
same,outcome,[8],inactive
same,outcome,[9],inactive
same,outcome,[10],inactive
COc1cc2c(cc1OC)CC(=O)N(CCCN(C)C[C@H]1Cc3cc(OC)c(OC)cc31)CC2,outcome,[1],inactive
same,outcome,[2],inactive
same,outcome,[3],inactive
same,outcome,[5],inactive
same,outcome,[6],inactive
same,outcome,[7],inactive
SCCSCCS,outcome,[1],inactive
same,outcome,[2],inactive
same,outcome,[3],inactive
same,outcome,[5],inactive
same,outcome,[6],inactive
same,outcome,[7],inactive
CCCCC[C@H](O)/C=C/[C@H]1[C@H](O)CC(=O)[C@@H]1C/C=C\CCCC(=O)O,outcome,[1],inactive
same,outcome,[2],inactive
same,outcome,[3],inactive
same,outcome,[5],inactive
same,outcome,[6],inactive
same,outcome,[7],inactive
O=C(CCCN1CCN(c2ccccn2)CC1)c1ccc(F)cc1,outcome,[1],inactive
same,outcome,[2],inactive
same,outcome,[3],inactive
same,outcome,[5],inactive
same,outcome,[6],inactive
same,outcome,[7],inactive
CCCCCCC(=O)O[C@H]1CC[C@H]2[C@@H]3CCc4cc(O)ccc4[C@H]3CC[C@]12C,outcome,[1],inactive
same,outcome,[2],inactive
same,outcome,[3],inactive
same,outcome,[5],inactive
same,outcome,[6],inactive
same,outcome,[7],inactive
Cc1cc(CC(=O)O)c(C)n1-c1ccc(Cl)cc1,outcome,[1],inactive
same,outcome,[2],inactive
same,outcome,[3],inactive
same,outcome,[4],inactive
same,outcome,[11],inactive
same,outcome,[6],inactive
same,outcome,[7],inactive
CCCCCCCCCCCCCCCC[N+](C)(C)CCN(Cc1ccc(OC)cc1)c1ncccn1,outcome,[1],inactive
same,outcome,[2],inactive
same,outcome,[3],inactive
same,AC50,[4],17.3 µM (active)
same,outcome,[11],inactive
same,outcome,[6],inactive
same,outcome,[7],inactive
CCOc1ccc(N=C(C)Nc2ccc(OCC)cc2)cc1,outcome,[1],inactive
same,outcome,[2],inactive
same,outcome,[3],inactive
same,outcome,[4],inactive
same,outcome,[11],inactive
same,outcome,[6],inactive
O=C1CCC(=O)O1,outcome,[1],inactive
same,outcome,[2],inactive
same,outcome,[3],inactive
same,outcome,[4],inactive
same,outcome,[11],inactive
Cc1c(O)c(=O)ccn1C,outcome,[1],inactive
same,outcome,[2],inactive
same,outcome,[3],inactive
same,outcome,[4],inactive
same,outcome,[11],inactive
same,outcome,[6],inactive
same,outcome,[7],inactive
C=CCN1C[C@H](C(=O)N(CCCN(C)C)C(=O)NCC)C[C@@H]2c3cccc4[nH]cc(c34)C[C@H]21,outcome,[1],inactive
same,outcome,[2],inactive
same,outcome,[3],inactive
same,outcome,[4],inactive
same,outcome,[11],inactive
same,outcome,[6],inactive
same,outcome,[7],inactive
CCCCCSCCCCC,outcome,[1],inactive
same,outcome,[2],inactive
same,outcome,[3],inactive
same,outcome,[4],inactive
same,outcome,[11],inactive
same,outcome,[6],inactive
S=c1nccc[nH]1,outcome,[1],inactive
same,outcome,[2],inactive
same,outcome,[3],inactive
same,outcome,[4],inactive
same,outcome,[11],inactive
same,outcome,[6],inactive
same,outcome,[7],inactive
CCOC(=O)[C@H](CCc1ccccc1)N[C@@H](C)C(=O)N1CCC[C@H]1C(=O)O,outcome,[1],inactive
same,outcome,[2],inactive
same,outcome,[3],inactive
same,outcome,[4],inactive
same,outcome,[11],inactive
same,outcome,[6],inactive
C=CCOc1c(Br)cc(C(C)(C)c2cc(Br)c(OCC=C)c(Br)c2)cc1Br,outcome,[1],inactive
same,outcome,[2],inactive
same,outcome,[3],inactive
same,outcome,[4],inactive
same,outcome,[11],inactive
same,outcome,[6],inactive
CCCCCC1Nc2cc(C(F)(F)F)c(S(N)(=O)=O)cc2S(=O)(=O)N1 (stereo not given),outcome,[1],inactive
same,outcome,[2],inactive
same,outcome,[3],inactive
same,outcome,[4],inactive
same,outcome,[11],inactive
same,outcome,[6],inactive
